Test results published in ChEMBL document CHEMBL1157539, “Thousands of chemical starting points for antimalarial lead identification” (Nature, 2010).

Experiments:
Format in all cases: functional
Plasmodium falciparum [1] = assay: GSK_TCMDC: Inhibition of Plasmodium falciparum 3D7 in whole red blood cells, using parasite LDH activity as an index of growth. Test compounds present at 2uM
Plasmodium falciparum [2] = assay: GSK_TCMDC: Inhibition of Plasmodium falciparum Dd2 in whole red blood cells, using parasite LDH activity as an index of growth. Test compounds present at 2uM
HepG2 = assay: GSK_TCMDC: Percent inhibition of human HepG2 cell line. Test compounds present at 10uM.

SMILES	Inhibition (Plasmodium falciparum [1])	Inhibition (Plasmodium falciparum [2])	Inhibition (HepG2)
COc1ccc(CNc2nc(Nc3cccc(C#N)c3)nc(Nc3cccc(C#N)c3)n2)cc1Cl	100%	83%	0%
C=CCc1cc(OC)ccc1OCCCOc1c(C)nc(N)nc1N.Cl	92%	97%	67%
CCOC(=O)c1nc(-c2cccnc2)[nH]c1NC(=S)NCc1ccccc1	100%	100%	10%
CN(CCN)Cc1cccc(-c2cccc(-c3nc4cc(F)ccc4[nH]3)c2)c1.O=C(O)C(F)(F)F	95%	19%	20%
COc1ccc(CNC2CCN(C)CC2)cc1-c1cccc(S(=O)(=O)NCc2ccccc2)c1.O=C(O)C(F)(F)F	100%	7%	43%
CC(=O)Nc1ccc(C(=O)NC2CCN(c3ccnc4cc(Cl)ccc34)CC2)cc1.O=C(O)C(F)(F)F	100%	99%	5%
Cc1c(Cc2ccccc2Cl)cnc2nc(N)nc(N)c12.Cl	91%	96%	67%
CCCC1(NC[C@@H](O)[C@H](Cc2ccccc2)NC(=O)c2cc(NCC)cc(N3CCCCS3(=O)=O)c2)CCCCC1.Cl	100%	98%	4%
COc1ccc(CN(C)CCCOc2ccc(NC(=O)C=Cc3ccc(C(C)(C)C)cc3)cc2)cc1OC	100%	87%	14%
CC(C)CCCC(C)NC[C@@H](O)[C@H](Cc1ccccc1)NC(=O)c1cc(N2CCCC2=O)cc(N(c2ccccc2)S(C)(=O)=O)c1 (stereo partly specified)	99%	97%	17%
CN1CCN(Cc2cccc(-c3ccc4c(Nc5ccc(Oc6ccccc6)cc5)ccnc4c3)c2)CC1	100%	100%	41%
CN(C)CCCOc1ccc(CCCCc2ccc(Cl)cc2C(=O)c2ccccc2)cc1.O=C(O)C(=O)O	92%	8%	8%
CCC[C@@H]1CCN[C@H]([C@H](O)c2ccnc3ccc(OC)cc23)C1.Cl	99%	69%	0%
CCOC(=O)CC[C@@H](NC(=O)c1ccc(NCc2ccc3ccc4nc(C)[nH]c(=O)c4c3c2)cc1F)C(=O)N[C@@H](Cc1c[nH]c2ccccc12)C(=O)OCC	98%	77%	45%
CS(=O)(=O)Nc1cccc(-c2cnc3[nH]cc(-c4ccc(CN)cc4)c3c2)c1	98%	95%	27%
Nc1nc(N)c2c(Cl)c(N3CCOCC3)ccc2n1	96%	3%	65%
O=c1cc(NCCCNCc2cc(Cl)cc(Cl)c2OCc2ccc(Cl)cc2)[nH]c2ccccc12	98%	53%	6%
Cl.O=S(=O)(Nc1ccc2nccc(N3CCNCC3)c2c1)c1ccc2oc3ccccc3c2c1	100%	2%	16%
Cc1ccc(NS(=O)(=O)c2ccc(-c3ccccc3)cc2)c(Cn2cnc(N3CCCNCC3)cc2=O)c1.O=C(O)C(F)(F)F	87%	33%	10%
O=S(=O)(Nc1cccc(CCN2CCCCC2CCN2CCCC2)c1)c1ccc2ccccc2c1 (stereo unspecified)	91%	40%	22%
Cc1ccc2c(c1)NCC21CCN(C[C@@H](O)C2CCN(c3cc(C#N)ccn3)CC2)CC1C (stereo partly specified)	90%	79%	28%
O=C1C(c2ccccc2)=C(Nc2ccc(Cl)cc2)c2ccccc21	91%	59%	5%
COc1ccc(CNC2Cc3ccccc3C2)cc1-c1ccc(S(=O)(=O)NCc2ccccc2)s1.O=C(O)C(F)(F)F	97%	25%	22%
COc1cc(Nc2ncc3c(C)nc(-c4cccc(Nc5ccc(CN6CCS(=O)(=O)CC6)cc5)c4)n3n2)cc(OC)c1OC	90%	79%	2%
O=c1c2ccccc2[nH]c2nc3ccccc3c(Nc3ccccc3)c12	98%	97%	8%
CS(=O)(=O)CCNCc1ccc(-c2ccc3c(Nc4ccc(Cl)cc4F)ccnc3c2)o1	99%	98%	6%
O=C(/C=C/c1ccc(C(F)(F)F)cc1)NCCCCCN1CCCN(C(=O)Nc2ccc(F)c(Cl)c2)CC1	100%	33%	33%
